We go through five molecules from PubChem BioAssay.

Assay [1] can be described thus: viability loss with induced miR-34 in A549 – imaging, A549 dox-inducible miR-34, nuclei and caspase counts, primary screen (AID 1347080;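 active means compounds whose cell count with miR-34 switched on is under 0.7 times the count with it off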). The note with it: A549 miR-34 inducible, Hoechst nuclei count, 48 h.
Assay [2] in a line: MELAS cybrid and Rieske KO viability enhancers – cell-based, MELAS cybrids, Rieske KO mouse fibroblasts, CellTiter-Glo, primary screen (AID 1508586;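 active means mean z-score across replicates of 1.96 or higher in either the MELAS or the Rieske mutant cell line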;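 further: z relative to plate mean and SD of compound and empty wells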). The settings on record: low glucose. In general terms: ATP-based viability assays read luminescence as a measure of living cells.
A short description of assay [3]: growth inhibition, single agent or in combination, cell-based, chromothripsis tumors, cisplatin or BGB combos (AID 1671449).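 Further: cells exposed for 96 hours; 0% = vehicle DMSO and 100% = killing by high DMSO.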 The note with it: LFS_MB_P medulloblastoma cells.
Assay [4] can be described thus: growth inhibition, single agent and combos, cell-based, chromothripsis tumors, cisplatin or BGB combos (AID 1671450).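 Further: cells exposed to compound for four days; 0% = vehicle DMSO and 100% = cell killing by high DMSO.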 The note with it: HDN33 neuroblastoma cells, stronger effect = higher value.
Assay [5] is described as follows: growth inhibition, single agents and combos, ICB984, cell-based, cisplatin or BGB combos, synergistic combos for chromothripsis tumors (AID 1671451; call rule not given here;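 further: cells exposed for 96 hours before readout; 0% = vehicle DMSO and 100% = killing by high DMSO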). The settings on record: ICB984 medulloblastoma cells, drug combinations, stronger effect = higher value.
Assay [6] is described as follows: growth inhibition, single agents and combos, LFS_MB_1R, cell-based, cisplatin or BGB combos, synergistic combos for chromothripsis tumors (AID 1671452).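 Further: cells exposed for 96 hours before readout.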 The settings on record: LFS_MB_1R medulloblastoma cells, stronger effect = higher value.
Assay [7] can be described thus: growth inhibition, single agents and combos, HTB85, cell-based, BGB or cisplatin IC20 combos, synergistic combos for chromothripsis tumors (AID 1671453).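 Further: cells exposed for 96 hours before readout; 0% = vehicle DMSO and 100% = high DMSO killing control.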 The settings on record: HTB85 osteosarcoma cells, drug combinations, stronger effect = higher value.
The nature of assay [8]: growth inhibition, single agents and combos, CRL2098, cell-based, BGB or cisplatin IC20 combos, synergistic combos for chromothripsis tumors (AID 1671454).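 Further: cells exposed for 96 h before readout; 0% = vehicle DMSO and 100% = killing by high DMSO.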 The note with it: CRL2098 osteosarcoma cells, drug combinations, stronger effect = higher value.
The nature of assay [9]: growth inhibition, single agents and combos, HD-MB03, cell-based, BGB or cisplatin IC20 combos, synergistic combos for chromothripsis tumors (AID 1671455; in the data active means inhibition above about 83%;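 further: 0% = vehicle DMSO and 100% = high DMSO as cytotoxic control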). The settings on record: HD-MB03 medulloblastoma cells, stronger effect = higher value.
The nature of assay [10]: growth inhibition, single agents and combos, UWB1.289, cell-based, BGB or cisplatin combos, synergistic combos for chromothripsis tumors (AID 1671456).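 Further: cells exposed to compound for four days; 0% = vehicle DMSO and 100% = killing by high DMSO.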 The note with it: UWB1.289 ovarian carcinoma cells, stronger effect = higher value.
Assay [11] is described as follows: growth inhibition, single agents and combos, LFS_MB_2R, cell-based, cisplatin combos, synergistic combos for chromothripsis tumors (AID 1671457).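 Further: cells exposed to compound for four days before readout.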 The settings on record: LFS_MB_2R medulloblastoma cells, stronger effect = higher value.
Assay [12] is described as follows: growth inhibition, MDA-MB-436, cell-based, BGB or cisplatin combos, synergistic combos for chromothripsis tumors (AID 1671458; call rule not given here;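 further: cells exposed for 96 hours; 0% = vehicle DMSO and 100% = killing by high DMSO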). The settings on record: MDA-MB-436 breast carcinoma growth inhibition, drug combinations, stronger effect = higher value.
Assay [13] is described as follows: UWB1.289_BRCA1 ovarian cancer growth, cell-based, BGB or cisplatin combinations (AID 1671459). The note with it: UWB1.289 BRCA1 ovarian carcinoma, drug combinations, stronger effect = higher value.
Assay [14] can be described thus: drug combination toxicity in non-malignant astrocytes – cell-based, BGB or cisplatin IC20 combos, cytotoxicity control for chromothriptic childhood tumor combination screen (AID 1671460).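 Further: cells exposed to compounds for 96 hours before viability readout; 0% = vehicle and 100% = killing control.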 The note with it: Human astrocytes, viability inhibition, drug combinations, at 0.5 µM, stronger effect = higher value.
The nature of assay [15]: BT084 cell growth, single and combined drugs, ICGC_MB145, cisplatin and BGB IC40 combos (AID 1671461).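 Further: cells exposed to drugs for 96 hours; 0% = vehicle DMSO and 100% = high DMSO full killing control.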 The note with it: BT084 medulloblastoma cells, drug combinations, stronger effect = higher value.
Assay [16] in a line: RCMB18 cell growth, single agent and combined, cisplatin and BGB IC40 combos (AID 1671462).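 Further: cells exposed to compound for four days.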 The settings on record: RCMB18 medulloblastoma cells, stronger effect = higher value.
Assay [17] is described as follows: CRL1545 cell growth, single agent and combined, cisplatin and BGB IC20 combos (AID 1671464).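 Further: cells exposed to compound for 96 hours before readout; 0% = vehicle DMSO and 100% = high DMSO killing control.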 The note with it: CRL1545 osteosarcoma cells, stronger effect = higher value.
Assay [18] is described as follows: compounds altering viability of human ES cells (AID 493140; call rule not given here;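 further: cells exposed to compounds for four days before counting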). The note with it: human embryonic stem cell survival screen; stronger effect = higher value.
Assay [19] is described as follows: P. berghei load reduction in hepatocytes – cell-based, HepG2, luciferase luminescence, HepG2 viability, primary screen (AID 624349; in the data active means parasite load remaining mostly below about 12%, no sharp cut-off; inactive means mostly above about 10%;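 further: 100% = mean of DMSO negative control wells on the same plate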). The settings on record: P. berghei liver stage in HepG2, luciferase luminescence, concentration not given here; parasite load remaining: stronger effect = lower value; viability: measured here: HepG2 viability without parasites.
The mark [20] stands for this setting: stronger effect = lower value, cell number ratio, induced over uninduced.
[21] abbreviates: measured here: relative caspase fold change +Dox/-Dox.
[22] abbreviates: measured here: total cells with miR-34 induction, stronger effect = lower value.
The mark [23] stands for this setting: measured here: total cells without miR-34 induction.
Setting [24] is: MELAS cybrid survival, CellTiter-Glo 48 h, stronger effect = higher value.
Setting [25] is: Rieske KO mouse fibroblast survival, CellTiter-Glo 72 h.
[26] abbreviates: measured here: combination with BGB IC40, at 0.05 µM.
Where [27] appears, read: measured here: with BGB IC20 combination, at 0.5 µM.
[28] abbreviates: measured here: with cisplatin IC20 combination, at 0.5 µM.
[29] abbreviates: measured here: combination with cisplatin, at 0.5 µM.
The mark [30] stands for this setting: measured here: combination with cisplatin, at 5 µM.

Each structure is given as a SMILES string. Several values for one entry are separate records, joined by “and”; a condition that tells them apart may be missing. Equal entries are not always repeated. Activity calls are given as the source filed them. Unless noted, no stated cut-off is given here; in the data, active means inhibition above about 80%; inactive means the rest.

Regarding `CC(Oc1cc(-c2cnn(C3CCNCC3)c2)cnc1N)c1c(Cl)ccc(F)c1Cl` (stereo not given), the fold change in [1] (setting [20]) is 0.89 (inactive) and 0.888 (inactive); in assay [1] (setting [21]), 0.695 and 1.44. Moreover, the cell count is 6060 and 1510 in assay [1] (setting [22]); 6810 and 1700 in assay [1] (setting [23]). In addition, the z-score in assay [2] (setting [24]) is -0.618 (inactive) and 0.388 (inactive); in assay [2] (setting [25]), -0.613 and -1.18. The inhibition – broadly, the relative decrease from the control value, in per cent – in [3] (at 0.5 µM, stronger effect = higher value) is -14.5% (inactive); in assay [3] (measured here: combination with BGB IC20, at 0.005 µM) it was -15.8%; in [3] (measured here: combination with BGB IC40, at 0.005 µM), -3.96%; in [3] (setting [26]) it was -10.8%; in assay [3] (measured here: combination with cisplatin, at 0.5 µM, stronger effect = higher value), -18.2%; in assay [3] (measured here: combination with cisplatin, at 5 µM, stronger effect = higher value), -60.7%. Further, the inhibition was 54.9% in assay [4] (BGB combo, at 5 µM); 3.71% (inactive) in assay [4] (at 0.5 µM); 68.7% in assay [4] (cisplatin combo, at 5 µM); -2.84% in assay [4] (setting [27]); 14.2% in [4] (setting [28]); 74.1% in assay [4] (single agent, at 5 µM). For the same molecule, the inhibition in assay [5] (BGB IC20 combo, at 0.005 µM) is 9.17%; in assay [5] (BGB IC40 combo, at 0.005 µM), -17.8%; in assay [5] (BGB IC40 combo, at 0.05 µM), 44.6%; in [5] (at 0.5 µM), -13.1% (inactive); in assay [5] (cisplatin combo, at 0.05 µM), 42.6%; in [5] (cisplatin combo, at 0.5 µM) it was -13.5%. Moreover, the inhibition in assay [5] (cisplatin combo, at 5 µM) was -41.4%; in assay [5] (measured here: 5 uM single agent, at 5 µM), -10.6%; in assay [6] (at 0.5 µM) it was -9.48% (inactive); in [6] (setting [26]), 5.36%; in [6] (setting [29]), -34%; in assay [6] (setting [30]), 26.2%. In addition, the inhibition in assay [7] (at 0.5 µM) was 2.72% (inactive); in [7] (measured here: with BGB IC20, at 0.5 µM), 0.991%; in assay [7] (measured here: with BGB IC20, at 5 µM) it was 44.7%; in assay [7] (measured here: with cisplatin IC20, at 0.5 µM) it was 4.34%; in assay [7] (measured here: with cisplatin IC20, at 5 µM), 12.6%; in assay [7] (single agent, at 5 µM), 47.7%. The inhibition in assay [8] (at 0.5 µM) was -32.5% (inactive); in [8] (measured here: combination with BGB at IC20, at 0.5 µM), -20.2%; in assay [8] (measured here: combination with cisplatin at IC20, at 0.5 µM), -64.1%; in assay [9] (at 0.5 µM), 3.43% (inactive); in assay [9] (measured here: combo with BGB at IC20, at 0.5 µM), -2.99%; in assay [9] (measured here: combo with cisplatin at IC20, at 0.5 µM), 13.3%. Moreover, the inhibition is 11.5% (inactive) in assay [10] (at 0.5 µM); 17.9% in assay [10] (measured here: inhibition with BGB combination, at 0.05 µM); 12.8% in [10] (measured here: inhibition with cisplatin combination, at 0.05 µM); -6.87% (inactive) in assay [11] (at 0.5 µM); -10.6% in assay [11] (setting [29]); 26.8% in [11] (setting [30]). In addition, the inhibition was 2.15% (inactive) in assay [12] (at 0.5 µM); 0.074% in [12] (measured here: BGB combination, at 0.5 µM); 18.2% in [12] (measured here: BGB combination, at 5 µM); 3.61% in [12] (measured here: cisplatin combination, at 0.5 µM); 29.4% in [12] (measured here: cisplatin combination, at 5 µM); 53.7% in [13] (BGB combination, concentration series, at 5 µM). The inhibition in [13] (at 0.5 µM) was 8.71% (inactive); in assay [13] (cisplatin combination, concentration series, at 5 µM), 38.8%; in [14], -2.23% (inactive); in assay [14] (measured here: combo with BGB IC20) it was -5.88%; in assay [14] (measured here: combo with cisplatin IC20) it was -4.28%; in [15] (at 0.5 µM) it was 5.1% (inactive). Moreover, the inhibition was -5.89% in assay [15] (cisplatin combination, at 0.5 µM); 96.5% in [15] (cisplatin combination, at 5 µM); -35.9% in assay [15] (measured here: BGB IC40 combination 0.05 uM, at 0.05 µM); 55.8% in assay [15] (single agent, at 5 µM); 16.2% (inactive) in [16] (at 0.5 µM); 34.5% in assay [16] (cisplatin combo, at 5 µM). For the same molecule, the inhibition was 5.63% in assay [16] (measured here: BGB IC40 combination, at 0.05 µM); 33% in [16] (setting [29]); 51.6% in assay [16] (single agent, at 5 µM); -10% (inactive) in [17] (at 0.5 µM); -14.1% in assay [17] (setting [27]); -9.79% in [17] (setting [28]). The inhibition worked out at 7.84% in [17] (single agent, at 0.05 µM) and 64% in assay [17] (single agent, at 5 µM).

Regarding `CNCC(O)c1ccc(OC(=O)C(C)(C)C)c(OC(=O)C(C)(C)C)c1` (stereo not given), the survival in assay [18] is 4.83 (inactive). Further, in [19], the parasite load remaining is 97.5% (inactive) and 55.6% (inactive). Moreover, in assay [19], the viability – broadly, a read-out of living cells in per cent, often relative to untreated cells – was 100% and 75.1%. In addition, the fold change in assay [1] (setting [20]) is 0.893 (inactive); in [1] (setting [21]), 0.873. In addition, the cell count in assay [1] (setting [22]) was 8640; in assay [1] (setting [23]), 9680. Also, the z-score in assay [2] (setting [24]) is -1.22 (inactive); in assay [2] (setting [25]), -0.55.

`CC(=O)O[C@]1(C(C)=O)CC[C@H]2[C@@H]3C=C(Cl)C4=CC(=O)C5CC5[C@]4(C)[C@H]3CC[C@@]21C` (stereo not given in full): the survival in assay [18] is 12.6 (inactive). Besides, the parasite load remaining in assay [19] was 65.7% (inactive). In addition, in assay [19], the viability worked out at 68.5%. Moreover, the results for the fold change in assay [1] (setting [20]) and in [1] (setting [21]) were 0.93 (inactive) and 0.98, respectively. The cell count came to 8920 in assay [1] (setting [22]) and 9590 in assay [1] (setting [23]). Also, the z-score was -0.145 (inactive) in assay [2] (setting [24]) and 0.56 in assay [2] (setting [25]).

In the case of `COc1ccc2c(c1)N(C[C@H](C)CN(C)C)c1ccccc1S2`, the survival in assay [18] was 1.83 (inactive). Besides, in [19], the parasite load remaining is 76.2% (inactive). Besides, in assay [19], the viability is 87.8%. In addition, the fold change in [1] (setting [20]) is 0.88 (inactive); in [1] (setting [21]), 1.53. Further, the figures for the cell count in [1] (setting [22]) and in assay [1] (setting [23]) were 7810 and 8880, respectively. For the same molecule, the figures for the z-score in assay [2] (setting [24]) and in assay [2] (setting [25]) were -1.21 (inactive) and -0.494, respectively.

Turning to `CC1CS(=O)(=O)CCN1N=Cc1ccc([N+](=O)[O-])o1` (stereo not given), the survival in assay [18] is 3.75 (inactive). In [19], the parasite load remaining is 67.6% (inactive). In assay [19], the viability came to 75.5%. Also, the fold change in assay [1] (setting [20]) was 0.925 (inactive); in assay [1] (setting [21]), 0.621. Besides, the cell count came to 8950 in [1] (setting [22]) and 9680 in assay [1] (setting [23]). In addition, the z-score was -0.298 (inactive) in assay [2] (setting [24]) and -0.374 in assay [2] (setting [25]).
